These results are taken from PubChem BioAssay.

Assay [1] is described as follows: survival rescue of mitochondrial mutant cells in low glucose, primary screen, MELAS cybrids, Rieske KO mouse fibroblasts, CellTiter-Glo (AID 1508586).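 Also: z relative to plate mean and SD of compound and empty wells.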 In general terms: Cellular ATP, detected with luciferase, serves as a proxy for viable cell number.
The nature of assay [2]: viability rescue of complex I mutant cybrids, primary screen, cell-based, galactose medium, ATP luminescence (AID 1645843;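 active = z-score of at least 1.8 in each of two replicates, scored against plate mean and spread of sample wells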;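 also: positive z means more ATP and so rescue of galactose-driven cybrid death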). The settings on record: complex I mutant cybrid cells, 72 h, stronger effect = higher value.
The nature of assay [3]: circadian clock period modulators, cell-based, LOPAC library, luminescence reporter (AID 2774; call rule not given here;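 also: values are relative to mean of DMSO wells on each plate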). The conditions noted are these: circadian reporter cells, at 7 µM, actives lie on both sides.
Assay [4] has as its system Hepatitis C virus NS3 helicase. The assay is described as follows: HCV NS3 helicase inhibitors, primary screen, biochemical, fluorescence polarization, LOPAC1280 library (AID 687035; in the data active = inhibition above about 37%). The settings on record: Purified HCV NS3 helicase, Cy5-dT15 ssDNA binding fluorescence polarization; stronger effect = higher value; concentration not given here. On the technique in general: Fluorescence polarisation rises when a labelled molecule tumbles more slowly, as on binding a larger partner.

The nature of assay [5]: Cy5 fluorescence quenching or enhancement artefacts, artefact control for HCV NS3 helicase inhibitor project, biochemical, LOPAC1280 (AID 687037; call rule not given here). The settings on record: Cy5-DNA-NS3h complex fluorescence interference counterscreen.
Assay [6] can be described thus: phospholipid biosynthesis inhibitors in animal cells, primary screen, cell-based, LOPAC library, screen 4 (AID 1347384; call rule not given here). The conditions noted are these: phospholipid biosynthesis inhibition screen, at 10 µM.
[7] abbreviates: MELAS cybrid survival, CellTiter-Glo 48 h, stronger effect = higher value.
Setting [8] is: Rieske KO mouse fibroblast survival, CellTiter-Glo 72 h.

Molecules are shown by their SMILES. Active and inactive are the calls of the source.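 The calls were made as follows, unless noted: active = mean z-score across replicates of 1.96 or higher in either the MELAS or the Rieske mutant cell line; inactive = the rest.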

As usually defined, the inhibition is the drop in the measured response relative to a control, in per cent.

For the compound `COc1cc(Br)c(C[N+]2(CCOCCC3CC[C@H]4C[C@@H]3C4(C)C)CCOCC2)cc1OC` (stereo partly drawn), the z-score in assay [1] (setting [7]) was -1.55 (inactive); in assay [1] (setting [8]), 0.547.

Turning to `COc1cccc2c1C(=O)c1c(O)c3c(c(O)c1C2=O)C[C@@](O)(C(=O)CO)C[C@@H]3O[C@@H]1C[C@H](N)[C@@H](O)[C@H](C)O1`, the z-score in assay [1] (setting [7]) is 6.67 (active); in assay [1] (setting [8]), -1.72.

Regarding `CC[C@@H]1NC(=O)[C@H]2CN(CCC(C)C)CCN2C1=O`, the z-score in assay [1] (setting [7]) is 0.225 (inactive); in assay [1] (setting [8]), 0.0851; in assay [2], -0.555 (inactive).

Take `N#CC(=C(\N)Sc1ccccc1N)/C(C#N)=C(/N)Sc1ccccc1N`: the period change in assay [3] was -0.02 h (inactive). Further, the inhibition in assay [4] was -1% (inactive). Further, in assay [5], the fluorescence ratio (interference) was 1 (inactive). In addition, the compound was classed as inactive in assay [6]. In addition, the z-score in assay [2] was -1.33 (inactive).

Turning to `CCN1CCN(C(=O)c2cc(-c3cc(C)cs3)cc(S(=O)(=O)N3CCOCC3)c2)CC1`, the results for the z-score in assay [1] (setting [7]), in assay [1] (setting [8]) and in assay [2] were -0.416 (inactive), -0.432 and 2.05 (inactive), respectively.

On to `CC(=O)[C@@]12OC(C)(c3ccccc3)O[C@@H]1C[C@H]1[C@@H]3CCC4=CC(=O)CC[C@]4(C)[C@H]3CC[C@@]12C` (stereo partly drawn), for which the z-score is 0.905 (inactive) in assay [1] (setting [7]) and 1.8 in assay [1] (setting [8]).

In the case of `Cc1csc(-c2cc(C(=O)NCCN3CCCCC3)cc(S(=O)(=O)N3CCOCC3)c2)c1`, the z-score was 0.0708 (inactive) in assay [1] (setting [7]), -0.233 in assay [1] (setting [8]) and -0.485 (inactive) in assay [2].

On to `CC(C)CC(NP(=O)(O)OC1OC(C)C(O)C(O)C1O)C(=O)NC(Cc1c[nH]c2ccccc12)C(=O)O` (stereo not drawn), for which the z-score was -0.408 (inactive) in assay [1] (setting [7]) and 0.685 in assay [1] (setting [8]).

As to `CCN1C(=O)N(C)C(=O)C12CCN(Cc1cc3oc(C)c(-c4ccccc4)c3cc1OC)CC2`, the z-score in assay [1] (setting [7]) was -0.0202 (inactive); in assay [1] (setting [8]) it was -0.474; in assay [2] it was 1.74 (inactive).

`COc1ccc(C[C@@H]2c3cc(OC)c(OC)cc3CC[N@+]2(C)CCC(=O)OCCCCCOC(=O)CC[N@@+]2(C)CCc3cc(OC)c(OC)cc3[C@H]2Cc2ccc(OC)c(OC)c2)cc1OC`: the z-score in assay [1] (setting [7]) is -1.09 (inactive); in assay [1] (setting [8]) it was -0.143.

Turning to `CO[C@H]1/C=C/O[C@@]2(C)Oc3c(C)c(O)c4c(O)c(c(/C=N/N5CCN(C6CCCC6)CC5)c(O)c4c3C2=O)NC(=O)/C(C)=C\C=C\[C@H](C)[C@H](O)[C@@H](C)[C@@H](O)[C@@H](C)[C@H](OC(C)=O)[C@@H]1C`, the z-score was 0.699 (inactive) in assay [1] (setting [7]) and 0.251 in assay [1] (setting [8]).

As to `CN(C)C1CCN(C(=O)c2cc(-c3ccccc3)cc(S(=O)(=O)N3CCSCC3)c2)C1` (stereo not drawn), the z-score was 0.666 (inactive) in assay [1] (setting [7]), 0.00446 in assay [1] (setting [8]) and 0.465 (inactive) in assay [2].

Consider `COc1c(O[C@@H]2O[C@H](CO)[C@@H](O)[C@H](O)[C@H]2O)cc2c(c1OC)-c1ccc(SC)c(=O)cc1[C@@H](NC(C)=O)CC2`, for which the z-score is 0.122 (inactive) in assay [1] (setting [7]) and 0.151 in assay [1] (setting [8]).

Take `Nc1cc2c(ncn2CCOCP(=O)(O)O)c(=O)[nH]1`: in assay [6], the result was inactive.

In the case of `CC=C(C)C(=O)O[C@H]1[C@H](OC(C)=O)C2(CO)C(CC1(C)C)C1=CCC3C4(C)CCC(OC5O[C@H](C(=O)O)[C@@H](O[C@@H]6O[C@H](CO)[C@@H](O)[C@H](O)[C@H]6O)[C@H](O)[C@H]5O[C@@H]5O[C@H](CO)C(O)[C@H](O)[C@H]5O)[C@](C)(CO)C4CCC3(C)[C@]1(C)C[C@H]2O` (stereo partly drawn), the results for the z-score in assay [1] (setting [7]) and in assay [1] (setting [8]) were 0.702 and 2.95, respectively.

In the case of `CNCC[C@@H](Oc1cccc2ccccc12)c1cccs1`, the z-score in assay [1] (setting [7]) is -0.177 (inactive); in assay [1] (setting [8]) it was 0.977.

For the compound `COC(=O)c1c(NC(=O)c2ccoc2)c2cc(NC(C)CSC)cnc2n1Cc1ccccc1` (stereo not drawn), the z-score in assay [1] (setting [7]) is -1.27 (inactive); in assay [1] (setting [8]), 0.841; in assay [2] it was -1.28 (inactive).

Regarding `COCCNC(=O)COc1ccc(OCCNC[C@H](O)COc2ccccc2)cc1`, the outcome in assay [6] was inactive.

With `CCOC([O-])=Nc1c[n+](N2CCOCC2)no1`, the inhibition in assay [4] is -3% (inactive). In assay [5], the fluorescence ratio (interference) is 1 (inactive). Further, in assay [6], the compound was called inactive.

In the case of `CN1[C@@H]2CC[C@@H]1CC(OC(=O)C(CO)c1ccccc1)C2` (stereo partly drawn), the z-score in assay [1] (setting [7]) was 0.0633 (inactive); in assay [1] (setting [8]), -0.0663.

`CCOc1ccccc1O[C@@H](c1ccccc1)[C@H]1CNCCO1`: the figures for the z-score in assay [1] (setting [7]) and in assay [1] (setting [8]) were -0.0519 (inactive) and -0.0896, respectively.

Turning to `C[N+]1(C)[C@@H]2CC(OC(=O)C(CO)c3ccccc3)C[C@H]1[C@@H]1O[C@@H]12` (stereo partly drawn), the z-score in assay [1] (setting [7]) was -0.282 (inactive); in assay [1] (setting [8]) it was 0.781.

For `Nc1ncnc2c1ncn2[C@@H]1O[C@H](COP(=O)(O)CP(=O)(O)OP(=O)(O)O)[C@H](O)C1O` (stereo partly drawn), the outcome in assay [6] was inactive.
